Several values for one entry are separate records, joined by “and”; a condition that tells them apart may be missing. Identical values can stand only once. Inconclusive results are not listed. Activity calls are given as the source filed them. Unless noted, the call rests on the fitted dose curve; in most records, active means well fitted curve in the direction sought with a large enough effect; inconclusive means small, poorly fitted or top-dose-only effect, or another doubt; inactive means no such curve, though single readings can be large; an effect the other way counts as inactive or inconclusive.
What was measured:
[1] = molecular target: Tumor susceptibility gene 101 protein (Homo sapiens) (UniProt Q99816); test: qHTS Validation Assay for Iinhibitors of HIV-1 Budding by Blocking the Interaction of PTAP/TSG101 (AID 485342; calls by dose curve; further: 0% is about no effect)
Tumor susceptibility gene 101 protein (Homo sapiens), sequence (Q99816 whole entry, looked up, the tested form may be a part): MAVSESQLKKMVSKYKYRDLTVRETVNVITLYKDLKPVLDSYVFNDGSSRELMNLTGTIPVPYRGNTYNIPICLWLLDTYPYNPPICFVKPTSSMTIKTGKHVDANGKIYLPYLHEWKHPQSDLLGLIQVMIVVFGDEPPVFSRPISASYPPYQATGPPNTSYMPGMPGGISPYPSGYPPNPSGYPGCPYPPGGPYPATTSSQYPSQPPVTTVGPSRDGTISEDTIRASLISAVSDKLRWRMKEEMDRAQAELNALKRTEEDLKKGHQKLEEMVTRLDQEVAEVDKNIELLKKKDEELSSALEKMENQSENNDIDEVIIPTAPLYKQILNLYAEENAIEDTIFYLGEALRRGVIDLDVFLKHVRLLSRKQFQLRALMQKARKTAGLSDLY
In short: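 FP read-out: FITC-PTAP peptide, 50 nM final, binding Tsg101 binding domain, 10 uM final; 20 min r.t.; 10 mM HEPES pH 7.5, 0.15 M NaCl, 0.01% Tween 20, 3 mM EDTA, 0.1 mM TCEP.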

[2] = molecular target: Beta-2 adrenergic receptor (Homo sapiens) (UniProt P07550); test: qHTS validation assay of beta-arrestin-biased ligands of beta2-adrenergic receptor (AID 485366); further: 0% is about no effect
In short: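 Arrestin-recruitment (Tango) reporter: ligand-bound beta2-AR recruits beta-arrestin, releasing tTA, which upregulates luciferase. Titrations of up to 46 microM incubated 18 hr at 37 degrees C before luminescent readout.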

[3] = molecular target: ATP-dependent 6-phosphofructokinase (Trypanosoma brucei brucei) (UniProt O15648); test: qHTS Validation Assay to Find Inhibitors of T. brucei phosphofructokinase (AID 485368); further: potency means the concentration at half of the fitted maximal effect
In short: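 Steps: substrate mix (0.5 mM F6P, 0.1 mM ATP, MgCl2, TEA pH 8.0); compound; 1.25 nM T. brucei PFK; 45 min RT; ATP depletion 10 min; ADP-to-ATP detection 10 min; luminescence read; curve fitting and classification.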

[4] = molecular target: Thioredoxin reductase 1, cytoplasmic (Rattus norvegicus) (UniProt O89049); test: qHTS Assay for Substrates of Mammalian Selenoprotein Thioredoxin Reductase 1 (TrxR1) (AID 488772);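 further: NADPH fluorescence in the first read after selenite addition and not the 8 min delta; series mostly up to about 57 µM; 0% is about no effect; a drop in NADPH fluorescence below the no-compound background marks a TrxR1 substrate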
In short: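 Quantitative HTS in Tris-HCl buffer at pH 7.5 with EDTA and Tween-20, using rat TrxR1, 400 uM NADPH and 400 uM selenite (final). A fall in initial NADPH fluorescence relative to background marked substrate behaviour.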

[5] = molecular target: M-phase phosphoprotein 8 (Homo sapiens) (UniProt Q99549); test: qHTS Validation Assay for Inhibitors for MPP8 Chromodomain Interactions with Methylated Histone Tails (AID 488949); further: potency means the concentration at half of the fitted maximal effect; nearly all actives have a fitted effect of over 55% in size
M-phase phosphoprotein 8 (Homo sapiens), sequence (Q99549 whole entry, looked up): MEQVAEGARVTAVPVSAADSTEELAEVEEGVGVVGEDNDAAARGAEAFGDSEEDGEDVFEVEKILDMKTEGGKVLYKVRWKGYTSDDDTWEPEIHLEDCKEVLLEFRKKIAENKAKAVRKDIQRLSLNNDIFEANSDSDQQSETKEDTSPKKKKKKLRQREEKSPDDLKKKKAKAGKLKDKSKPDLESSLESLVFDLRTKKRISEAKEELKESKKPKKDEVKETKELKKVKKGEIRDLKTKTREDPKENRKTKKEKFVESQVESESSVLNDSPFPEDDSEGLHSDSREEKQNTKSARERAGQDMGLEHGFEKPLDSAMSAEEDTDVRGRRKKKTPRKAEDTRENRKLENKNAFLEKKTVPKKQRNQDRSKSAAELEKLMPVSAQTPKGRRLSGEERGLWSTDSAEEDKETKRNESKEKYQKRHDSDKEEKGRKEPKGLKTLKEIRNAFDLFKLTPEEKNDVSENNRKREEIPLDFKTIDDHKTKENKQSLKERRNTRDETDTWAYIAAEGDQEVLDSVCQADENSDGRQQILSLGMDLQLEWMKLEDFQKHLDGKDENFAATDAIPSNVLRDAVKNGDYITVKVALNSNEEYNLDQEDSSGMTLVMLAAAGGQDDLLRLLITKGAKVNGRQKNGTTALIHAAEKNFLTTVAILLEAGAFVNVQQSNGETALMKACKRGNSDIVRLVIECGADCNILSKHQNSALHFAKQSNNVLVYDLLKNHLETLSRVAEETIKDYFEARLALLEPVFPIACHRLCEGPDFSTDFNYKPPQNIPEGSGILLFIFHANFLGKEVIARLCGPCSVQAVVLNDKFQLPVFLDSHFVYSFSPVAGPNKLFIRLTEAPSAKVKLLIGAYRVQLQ
In short: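 AlphaScreen read-out: streptavidin donor and nickel chelate acceptor beads (final 10 ug/mL), 30 min in the dark at RT. Complex of 50 nM MPP8 and 50 nM b-H3(1-18)K9me3 peptide had been exposed to compounds for 30 min beforehand.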

[6] = molecular target: Chromobox protein homolog 1 (Homo sapiens) (UniProt P83916); test: qHTS Validation Assay for Inhibitors of HP1-beta Chromodomain Interactions with Methylated Histone Tails (AID 488953); further: potency means the concentration at half of the fitted maximal effect; nearly all actives have a fitted effect of over 50% in size
Chromobox protein homolog 1 (Homo sapiens), sequence (P83916 whole entry, looked up): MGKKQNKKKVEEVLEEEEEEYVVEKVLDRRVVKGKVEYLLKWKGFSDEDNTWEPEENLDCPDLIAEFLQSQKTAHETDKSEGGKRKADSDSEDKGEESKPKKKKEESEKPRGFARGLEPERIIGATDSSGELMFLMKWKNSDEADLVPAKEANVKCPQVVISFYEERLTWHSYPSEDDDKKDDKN
In short: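 Measured as loss of AlphaScreen luminescence from streptavidin donor and nickel acceptor beads (10 ug/mL final) bridging HP1-beta and biotin-H3(1-18)K9me3, each 50 nM. Compounds met the preassembled complex for 30 min at RT.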

[7] = molecular target: Transient receptor potential cation channel subfamily V member 1 (Homo sapiens) (UniProt Q8NER1); test: HTS Assay for Compounds that Act as Enhancers of the Vanilloid Receptor 1 (AID 488979); further: 0% is about no effect
In short: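 TRPV1-expressing cells loaded with Fluo-8 calcium dye; compounds added and calcium influx read kinetically for 3 min (agonist phase), then capsaicin at EC20 added and read 2 min more for enhancement. Fluorescence ex 480/em 520 nm.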

[8] = molecular target: Thyrotropin receptor (Homo sapiens) (UniProt P16473); test: qHTS Assay for Antagonists of the Thyroid Stimulating Hormone Receptor (AID 488980); further: series mostly up to about 58 µM; 0% is about no effect
In short: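 TSHR-HEK293 cells; 70 uM RO 20-1724 PDE inhibitor; compound + EC80 TSH (4 nM final); anti-cAMP cryptate antibody/cAMP-d2 in lysis buffer, 30 min RT; HTRF 665/620 nm read.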

[9] = molecular target: D(1A) dopamine receptor (Homo sapiens) (UniProt P21728); test: HTS Assay for Allosteric Agonists of the Human D1 Dopamine Receptor: Primary Screen for Agonists (AID 488981); further: 0% is about no effect
D(1A) dopamine receptor (Homo sapiens), sequence (P21728 whole entry, looked up): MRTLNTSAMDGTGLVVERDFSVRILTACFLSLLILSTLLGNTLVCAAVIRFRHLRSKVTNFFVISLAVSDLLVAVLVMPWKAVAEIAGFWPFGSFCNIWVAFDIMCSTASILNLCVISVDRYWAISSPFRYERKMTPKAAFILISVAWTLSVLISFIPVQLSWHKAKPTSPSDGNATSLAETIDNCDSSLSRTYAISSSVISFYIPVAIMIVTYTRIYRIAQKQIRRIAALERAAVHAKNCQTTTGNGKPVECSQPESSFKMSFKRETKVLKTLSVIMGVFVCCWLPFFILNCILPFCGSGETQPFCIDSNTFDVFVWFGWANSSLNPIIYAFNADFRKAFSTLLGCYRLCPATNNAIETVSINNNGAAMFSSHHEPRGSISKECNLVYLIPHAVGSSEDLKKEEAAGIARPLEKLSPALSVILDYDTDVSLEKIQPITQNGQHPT
In short: (§1)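 Tetracycline-induced HEK293 T-REx cells force-coupled to calcium signalling were incubated overnight at 30 C and dye-loaded at room temperature. Calcium flux over 180 s after compound addition flagged agonists; a further 180 s read after EC20 dopamine flagged potentiators.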

[10] = molecular target: D(1A) dopamine receptor (Homo sapiens) (UniProt P21728); test: HTS Assay for Allosteric Agonists of the Human D1 Dopamine Receptor: Primary Screen for Potentiators (AID 488982); further: 0% is about no effect
In short: as §1

[11] = molecular target: D(1A) dopamine receptor (Homo sapiens) (UniProt P21728); test: HTS Assay for Allosteric Agonists of the Human D1 Dopamine Receptor: Primary Screen for Antagonists (AID 488983);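 further: calcium flux response to an EC80 dopamine challenge measured with no-wash dye; on the % scale 0 is the no-effect control and ±100 the full control effect; nearly all actives have a fitted effect of over 65% in size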
In short: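 Screening of inducible HEK293 T-REx D1 cells: compound first, EC80 dopamine 180 s later, each phase read kinetically for calcium over 180 s.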

[12] = Validation screen for small molecules that induce genotoxicity in human embryonic kidney (HEK293T) cells expressing luciferase-tagged ELG1 (AID 493106); further: 0% is about no effect
In short: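 Reporter-gene quantitative HTS in HEK293T cells carrying luciferase-tagged ELG1, whose level climbs under genotoxic stress. Compound exposure lasts 16 hr at 37 °C before luciferase detection.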

[13] = molecular target: Thyrotropin-releasing hormone receptor (Homo sapiens) (UniProt P34981); test: qHTS for Small Molecule Agonists and Allosteric Enhancers of Human TRH Receptor: Validation Screen for Agonists (AID 493127;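 active means calcium activation more than 3 SD above the typical response in the agonist read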;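 further: intracellular calcium rise by fluo-8 fluorescence before TRH EC20 addition; 0% is about no effect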); settings: TRH receptor agonist cell assay; at 2 µM; stronger effect = higher value
In short: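 Gq-coupled calcium mobilization in TRHR cells after compound addition, monitored kinetically with fluo-8 dye on an FDSS reader.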

[14] = qHTS for Inhibitors of Cell Surface uPA Generation: Validation Assay (AID 493164);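 further: RAW 264.7 macrophage cells exposed to compound for 18 h; 0% is about no effect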
In short: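 RAW 264.7, 4000 cells/well, o/n plating; cpd 7-pt 1:5 dilution 2.45 nM–38.3 uM final; 18 h, 37 C/5% CO2; ATP-Lite, 5 s luminescence exposure.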

[15] = Validation screen for small molecules that induce DNA re-replication in SW480 colon adenocarcinoma cells (AID 504364); further: 0% is about no effect
In short: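 Cells are treated 48 hr with test compound, stained 40 min with Hoechst at 37 C, and scanned for nuclear fluorescence; compounds inducing re-replication increase nuclei with elevated intensity.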

[16] = molecular target: Phosphoglycerate kinase, glycosomal (Trypanosoma brucei brucei) (UniProt P07378); test: qHTS Validation Assay to Find Inhibitors of Phosphoglycerate Kinase (AID 504547); further: potency means the concentration at half of the fitted maximal effect
Phosphoglycerate kinase, glycosomal (Trypanosoma brucei brucei), sequence (P07378 whole entry, looked up): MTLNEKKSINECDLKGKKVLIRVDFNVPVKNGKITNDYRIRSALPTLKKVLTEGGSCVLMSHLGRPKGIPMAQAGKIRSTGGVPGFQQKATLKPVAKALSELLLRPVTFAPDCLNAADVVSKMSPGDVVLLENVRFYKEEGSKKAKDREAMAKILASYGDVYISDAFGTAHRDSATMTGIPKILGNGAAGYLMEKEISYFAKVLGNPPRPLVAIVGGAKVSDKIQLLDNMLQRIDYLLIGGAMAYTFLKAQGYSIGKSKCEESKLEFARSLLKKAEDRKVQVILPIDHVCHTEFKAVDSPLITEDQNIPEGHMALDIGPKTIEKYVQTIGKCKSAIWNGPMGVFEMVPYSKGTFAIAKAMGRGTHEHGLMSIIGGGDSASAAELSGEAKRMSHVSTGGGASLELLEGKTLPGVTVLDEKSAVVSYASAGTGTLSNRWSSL
In short: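 Substrate/PGK mix plus compound; reaction started with GAPDH (100nM final) to form 1,3-BPG; 60 min RT; Kinase-Glo Plus 10 min; luminescence. TEA 100mM pH 7.6, MgCl2 5mM, Tween-20 0.01%.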

[17] = molecular target: Ubiquitin carboxyl-terminal hydrolase 1 (Homo sapiens) (UniProt O94782); test: Inhibitors of USP1/UAF1: Pilot qHTS (AID 504865); further: potency means the concentration at half of the fitted maximal effect; nearly all actives have a fitted effect of over 35% in size
In short: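 1nM USP1/UAF1 + cpd, 15 min RT; start w/ Ub-Rho 150nM final; kinetic FL 480/540 nm, 6 reads q60 s. Buffer 50mM HEPES pH 7.8, 0.5mM EDTA, 1mM TCEP, 0.01% Tween-20, 0.1 mg/ml BSA.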

[18] = molecular target: Voltage-gated inwardly rectifying potassium channel KCNH2 (Homo sapiens) (UniProt Q12809); test: qHTS Assay for Small Molecule Inhibitors of the Human hERG Channel Activity (AID 588834);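 further: top concentration of the series differs between compounds; on the % scale 0 is the no-effect control and ±100 the full control effect; lower thallium flux fluorescence means stronger hERG block; nearly all actives have a fitted effect of over 50% in size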
Voltage-gated inwardly rectifying potassium channel KCNH2 (Homo sapiens), sequence (Q12809 whole entry, looked up): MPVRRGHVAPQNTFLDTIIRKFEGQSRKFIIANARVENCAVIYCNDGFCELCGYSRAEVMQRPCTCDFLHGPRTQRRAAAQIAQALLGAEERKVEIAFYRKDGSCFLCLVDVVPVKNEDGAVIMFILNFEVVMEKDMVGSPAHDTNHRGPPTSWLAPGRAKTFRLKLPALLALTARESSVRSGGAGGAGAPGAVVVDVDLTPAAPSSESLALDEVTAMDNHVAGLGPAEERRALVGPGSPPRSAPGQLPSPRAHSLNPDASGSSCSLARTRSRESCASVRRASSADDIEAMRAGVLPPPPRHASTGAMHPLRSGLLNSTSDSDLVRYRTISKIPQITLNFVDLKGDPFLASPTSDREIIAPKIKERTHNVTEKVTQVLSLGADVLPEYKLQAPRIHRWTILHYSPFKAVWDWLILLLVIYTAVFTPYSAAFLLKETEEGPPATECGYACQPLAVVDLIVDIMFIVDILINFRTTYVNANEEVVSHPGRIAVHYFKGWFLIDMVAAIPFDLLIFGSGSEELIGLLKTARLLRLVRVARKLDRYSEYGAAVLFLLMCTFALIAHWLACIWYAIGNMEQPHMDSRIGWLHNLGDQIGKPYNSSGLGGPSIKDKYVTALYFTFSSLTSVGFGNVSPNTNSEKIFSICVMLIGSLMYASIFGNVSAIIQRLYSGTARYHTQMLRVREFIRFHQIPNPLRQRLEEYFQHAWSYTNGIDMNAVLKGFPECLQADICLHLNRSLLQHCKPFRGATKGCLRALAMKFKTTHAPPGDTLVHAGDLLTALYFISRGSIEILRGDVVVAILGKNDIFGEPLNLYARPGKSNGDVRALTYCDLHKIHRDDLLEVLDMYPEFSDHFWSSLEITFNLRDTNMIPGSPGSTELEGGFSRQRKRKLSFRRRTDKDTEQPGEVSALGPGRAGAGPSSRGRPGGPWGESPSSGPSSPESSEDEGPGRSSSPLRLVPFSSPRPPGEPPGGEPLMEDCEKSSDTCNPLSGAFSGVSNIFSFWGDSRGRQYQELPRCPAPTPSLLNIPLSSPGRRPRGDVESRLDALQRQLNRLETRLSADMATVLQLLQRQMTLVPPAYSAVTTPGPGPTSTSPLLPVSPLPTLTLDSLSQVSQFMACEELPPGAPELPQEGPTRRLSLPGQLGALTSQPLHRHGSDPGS
In short: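 Concentration-response qHTS measuring drop in thallium-sensitive dye signal. U2OS cells carrying BacMam hERG; compound exposure ~10 min, then stimulation buffer and 2 min read at 1 sec intervals.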

[19] = molecular target: Glucagon-like peptide 1 receptor (Homo sapiens) (UniProt P43220); test: qHTS of GLP-1 Receptor Agonists: LOPAC Validation (AID 624148);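 further: 0% is about no effect; higher luminescence signal means agonism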
In short: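 HEK293 cells stably co-expressing a cAMP-responsive luciferase reporter and a hypersensitive GLP-1R were plated 12 h at 37 °C and exposed to compounds for 4-6 hr at 37 °C, 5% CO2. Luminescence was read 12 min after adding detection reagent.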

[20] = qHTS of Nrf2 Activators: LOPAC Validation (AID 624149); further: 0% is about no effect
In short: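 ARE reporter activation measured in AREc32 firefly luciferase cells after 24 hr compound exposure; Steady-Glo luminescence.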

[21] = HTS Assay for Allosteric Antagonists of the Human D2 Dopamine Receptor: Hit Validation in HTRF (AID 624455);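 further: stable D1 dopamine receptor cell line scored for blocking the D1 response; on the % scale 0 is the no-effect control and ±100 the full control effect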
In short: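 Signal from an HTRF read-out in D1-expressing stable cells gave hit activity as inhibition of the D1 response.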

[22] = molecular target: Arylsulfatase A (Homo sapiens) (UniProt P15289); test: qHTS screen for enhancers of Arylsulfatase A (ASA1): LOPAC Validation Assay (AID 720538); further: potency means the concentration at half of the fitted maximal effect
Arylsulfatase A (Homo sapiens), sequence (P15289 whole entry, looked up): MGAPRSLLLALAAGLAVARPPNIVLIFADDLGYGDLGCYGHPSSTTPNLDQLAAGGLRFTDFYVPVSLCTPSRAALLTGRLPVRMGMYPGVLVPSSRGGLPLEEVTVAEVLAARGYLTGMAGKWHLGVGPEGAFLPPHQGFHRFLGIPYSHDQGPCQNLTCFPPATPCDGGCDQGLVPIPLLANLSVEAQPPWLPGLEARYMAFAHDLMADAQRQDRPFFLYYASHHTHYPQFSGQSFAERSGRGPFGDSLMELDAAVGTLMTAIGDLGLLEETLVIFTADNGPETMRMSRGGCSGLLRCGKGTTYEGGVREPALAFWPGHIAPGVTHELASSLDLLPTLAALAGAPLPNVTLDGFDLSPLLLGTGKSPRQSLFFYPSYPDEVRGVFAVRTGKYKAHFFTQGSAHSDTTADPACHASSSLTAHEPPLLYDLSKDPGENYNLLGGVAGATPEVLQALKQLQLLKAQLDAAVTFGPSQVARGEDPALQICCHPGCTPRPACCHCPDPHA
In short: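 Read-out: fluorescence at Ex=525/Em=598 nm after 1N NaOH final stop. Patient fibroblasts carrying ASA-I179S had 48h compound exposure, then 14h room-temperature pNCS hydrolysis (0.5mM final) in lysis buffer. Signal increase = enhanced activity.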

[23] = qHTS for compounds that reverse cellular toxicity of Amyloid beta (A-beta) peptide in yeast: LOPAC Validation Assay (AID 720559);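 further: plate controls were DMSO for no effect and equimolar ferric chloride plus clioquinol rescue for full effect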
In short: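 OD600 growth readout after 48 hr at 30 C; A-beta-toxic yeast plus pinned compounds in medium. Normalization: DMSO = negative, equimolar FeCl3 + clioquinol = positive.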

[24] = qHTS for Activators of Parkin Expression: LOPAC Validation Assay (NLuc Reporter) (AID 720572;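 further: 0% = DMSO and 100% = positive control compound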)
In short: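 Neuronal line stably carrying a FLuc/NLuc coincidence reporter under the Parkin promoter, seeded 24 h, then dosed in 7-point series for 24 h at 37 C. NLuc luminescence read after FLuc; normalized to DMSO and positive control (100%).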

[25] = qHTS for Activators of Parkin Expression: LOPAC Validation Assay (FLuc Reporter) (AID 720573;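 further: 0% = DMSO and 100% = positive control compounds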)
In short: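 FLuc luminescence read-out from a neuronal line expressing a Parkin-promoter-driven coincidence reporter. Cells treated 24 h at 37 C, 5% CO2 with compounds at 7 concentrations; signal increase normalized to DMSO and positive control.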

[26] = molecular target: Hexokinase-4 (Homo sapiens) + Glucokinase regulatory protein (Homo sapiens) (UniProt P35557+Q14397); test: qHTS assay for inhibitors of recombinant human GCK-GKRP interaction: ADP-Glo assay (AID 743206);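 further: plate controls were DMSO plus enzyme for no effect and no enzyme for full effect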
In short: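 GST-GCK and FLAG-GKRP (15 nM each in the dispensed mix, with 2 uM S6P) react with 0.4 mM ATP and 5 mM glucose (final) in Hepes pH 7.6 for 60 min at room temperature. ADP is measured by ADP-Glo luminescence.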

[27] = qHTS Assay for Identifying Gametocytocidal Compounds (AID 743244);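 further: on the % scale 0 is the no-effect control and ±100 the full control effect; actives lower the fluorescent signal which means gametocytes are killed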; settings: P. falciparum 3D7 stage III-V gametocytes, alamarBlue, 72 h; max response: stronger effect = lower value
In short: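 3D7 gametocytes, stages III–V, 20,000/well; cpd 72 h, 37 °C/5% CO2; + alamarBlue 24 h; fluor. Ex 525/Em 598.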

[28] = Natriuretic polypeptide receptor (hNpr1) antagonism - Pilot counterscreen GloSensor control cell line (AID 1347045; calls by dose curve; further: potency means the concentration at half of the fitted maximal effect)
In short: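 This counterscreen uses HEK293 cells expressing the GIP/pGS-40F cGMP biosensor. Compound-treated cells are challenged with 50 uM sodium nitroprusside, and the luciferase signal is compared before and after stimulation.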

[29] = NS1 protein of Zika virus - qHTS assay to identify small molecule inhibitors in human HEK 293 cells (AID 1347053);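 further: series mostly up to about 46 µM; plate controls were infected untreated cells for no effect and uninfected cells for full effect; nearly all actives have a fitted effect of over 55% in size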
In short: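 Inhibition of NS1 expression was scored in HEK 293 cells given compound 1 h ahead of MR766 virus (MOI = 0.5). Following 24 h at 37 C, two anti-NS1 antibodies generated a TR-FRET signal, scaled between uninfected and infected controls.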

[30] = molecular target: Tyrosine-protein phosphatase non-receptor type substrate 1 (Homo sapiens) + Leukocyte surface antigen CD47 (Homo sapiens) (UniProt P78324+Q08722); test: CD47-SIRPalpha protein protein interaction - LANCE assay qHTS validation (AID 1347057; active means well fitted curve in the direction sought with a large enough effect in the signal ratio, with a control signal flat, not every such curve was filed as active; the % refers to the signal ratio; further: series mostly up to about 38 µM; 0% is about no effect)
Tyrosine-protein phosphatase non-receptor type substrate 1 (Homo sapiens) + Leukocyte surface antigen CD47 (Homo sapiens), sequence (P78324 whole entry, looked up): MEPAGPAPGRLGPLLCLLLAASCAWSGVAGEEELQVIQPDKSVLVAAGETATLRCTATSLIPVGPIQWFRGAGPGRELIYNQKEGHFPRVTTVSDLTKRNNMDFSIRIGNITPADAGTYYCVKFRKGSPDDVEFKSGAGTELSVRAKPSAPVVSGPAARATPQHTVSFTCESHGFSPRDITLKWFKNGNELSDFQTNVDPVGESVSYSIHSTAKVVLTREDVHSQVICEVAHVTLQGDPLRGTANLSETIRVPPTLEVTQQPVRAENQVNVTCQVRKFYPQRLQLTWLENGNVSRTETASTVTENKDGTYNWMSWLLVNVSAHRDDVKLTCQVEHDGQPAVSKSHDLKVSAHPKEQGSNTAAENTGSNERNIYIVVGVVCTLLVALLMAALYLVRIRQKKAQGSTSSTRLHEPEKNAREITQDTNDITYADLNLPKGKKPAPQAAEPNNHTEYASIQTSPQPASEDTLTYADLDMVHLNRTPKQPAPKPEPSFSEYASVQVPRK
Tyrosine-protein phosphatase non-receptor type substrate 1 (Homo sapiens) + Leukocyte surface antigen CD47 (Homo sapiens), sequence (Q08722 whole entry, looked up): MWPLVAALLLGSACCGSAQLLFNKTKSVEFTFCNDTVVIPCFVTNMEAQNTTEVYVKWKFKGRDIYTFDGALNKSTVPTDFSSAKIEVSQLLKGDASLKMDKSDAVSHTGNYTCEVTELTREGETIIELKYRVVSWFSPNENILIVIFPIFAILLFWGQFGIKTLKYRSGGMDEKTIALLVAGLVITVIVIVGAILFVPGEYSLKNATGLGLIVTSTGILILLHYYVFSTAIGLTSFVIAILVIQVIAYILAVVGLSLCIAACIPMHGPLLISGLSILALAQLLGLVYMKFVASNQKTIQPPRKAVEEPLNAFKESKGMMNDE
In short: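 First, His-tagged CD47 and Eu-labelled anti-His antibody met the compound for 30 min; next, site-specifically biotinylated SIRPalpha was added for 30 min; finally streptavidin-APC was added before reading the TR-FRET ratio.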

Nc1c(S(=O)(=O)O)cc(Nc2ccc(Nc3nc(Cl)nc(Nc4ccc(S(=O)(=O)O)cc4)n3)c(S(=O)(=O)O)c2)c2c1C(=O)c1ccccc1C2=O
active: Potency [3] 2.39 µM | Potency [5] 1.58 µM and 844 nM | Potency [6] 1.26 µM | Potency [16] 5.36 µM | Potency [17] 6.31 µM | Potency [22] 26.9 µM | Potency [28] 9.27 µM
inactive: outcome [1] | outcome [2] | outcome [4] | outcome [7] | outcome [8] | outcome [9] | outcome [10] | outcome [11] | Potency [12] | activation [13] 1.5% | outcome [14] | outcome [15] | Potency [18] | outcome [19] | outcome [20] | outcome [21] | outcome [23] | outcome [24] | Potency [25] | outcome [26] | max response [27] 27.3% | outcome [29] | outcome [30]
